LASV entry inh = blocks Lassa virus binding to or entry into cells; Lassa virus pseudotype entry inhibition, cell reporter; Potency, µM (highest dose often 37.9 µM), actives largely listed as inhibitors; hit rate 1.2% among 300,000; calls by dose curve; tested in HEK293 cells; note: nearly all actives have a fitted effect of over 50% in size
Pf growth 96h = inhibits malaria parasite growth, 96 h. P. falciparum luciferase reporter growth, 96 h. Potency, µM (top dose mostly 28.7 µM), hits mostly inhibitors. AID 504834. hit rate 6.9% among 320,000
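P. falciparum expressing integrated firefly luciferase grown in erythrocytes (2% hematocrit, 0.05% parasitemia final) with compounds for 96 hours at 37 C, 5% CO2. Growth inhibition read as loss of luminescence after adding luciferase detection reagent.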
CHX counter = affects cycloheximide protein synthesis inhibition readout, counter-screen; cell reporter, cycloheximide protein synthesis inhibition counterscreen; max response, %; hit rate 12% among 300,000; AID 2314; in the data active = max response mostly above about 13%, no sharp cut-off; inactive = mostly below about 14%; note: read at 38.3 µM for the half of the compounds with a filed dose
Pf growth 48h = inhibits P. falciparum growth in the first generation, 48 h. P. falciparum luciferase growth in erythrocytes, 48 h. Potency, µM (doses to about 28.7 µM), hits mostly inhibitors. hit rate 5.9% among 310,000
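First compound was added to culture medium, then infected red cells at 0.1% parasitemia and 2% hematocrit (final). After incubation at 37 C under 5% CO2, luciferase detection reagent was dispensed and light output recorded.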
Shiga toxin inh = Shiga toxin inhibition | hit rate 9.2% among 290,000 | inhibition, % at 38.7 µM | Vero cells, Shiga toxin protein synthesis inhibition reporter; in the data active = inhibition mostly above about 28%, no sharp cut-off; inactive = mostly below about 43%
MARV entry inh = blocks Marburg virus binding to or entry into cells | Marburg virus pseudotyped entry inhibition, cell reporter | Potency, µM (series often up to 37.8 µM), usual class: inhibitors | AID 540276 | hit rate 1.8% among 300,000; calls by dose curve; tested in HEK293 cells
A number is an active result; i = inactive; ? = inconclusive; nt = no result shown; [ ] = remark or other dose. Most compounds without a hit are left out; they make up all but 19% or so of the library. Unless noted, calls come from the whole dose curve; as a rule, active = well fitted inhibition curve with a large enough effect; inconclusive = small, poorly fitted or top-dose-only effect, or another doubt; inactive = no such curve, though single readings can be large or run the other way.

SMILES	LASV entry inh	Pf growth 96h	CHX counter	Pf growth 48h	Shiga toxin inh	MARV entry inh
CC(C)(C)c1ccc(-c2cc(C(=O)NNC(=O)Nc3ccccc3)c3ccccc3n2)cc1	5.6µM	4.7µM	22	nt	i	?
Cc1ccc(O)c(-c2cc(-c3ccccc3[N+](=O)[O-])[nH]n2)c1	i	i	19.9	?	44.4	?
c1ccc(C[n+]2ccc3ccccc3c2)cc1	i	nt	nt	nt	nt	i
CCc1ccc(CN2CCC(C(=O)Nc3ccc(-n4nc(C)cc4C)cc3)CC2)o1	nt	?	i	6.6µM	i	nt
CC(C)Oc1ccc(C(=O)N(Cc2ccc(N(C)C)cc2)Cc2ccco2)cc1	?	nt	nt	nt	nt	i
COc1cc([C@@H]2CC(=O)c3c(O)cc(O)cc3O2)ccc1O	nt	nt	i	nt	i	nt
O=C(Nc1ccc2nn(-c3ccccc3)nc2c1)c1ccco1	i	?	47	i	72	?
CC(C)(C)c1cc(C(=O)Nc2cccc3ccccc23)ccn1	i	?	i	i	i	i
COc1ccc(S(=O)(=O)N2CCCCCC2)cc1C(=O)N(C)CCOc1ccc(Cl)cc1	17.8µM	?	nt	13.1µM	nt	?
CC(NC(=O)CN1C(=O)c2cccnc2Oc2ccc(Cl)cc21)c1ccccc1 (stereo not drawn)	i	nt	nt	nt	nt	nt
Cc1ccc(OCCN2CCN(C(=O)CCC(=O)Nc3nnc(C)s3)CC2)cc1	i	?	i	i	i	i
O=C(CCC(=O)N1CCOc2ccccc21)NCCc1ccccc1	nt	15µM	8.3	i	i	nt
NC(=O)CSc1nc2ccc([N+](=O)[O-])cc2[nH]1	i	i	i	i	i	i
Cc1cnc(C)c(N2CCN(Cc3nc(-c4ccc(C)o4)oc3C)CC2)n1	i	i	i	?	i	i
COc1cc(CNCCc2ccc(F)cc2)ccc1OCc1ccc(Cl)nc1	i	?	i	nt	i	?
C=CCOc1ccc2ccccc2c1CNn1c(C)n[nH]c1=S	nt	?	i	?	nt	nt
Cc1ccc(C2(c3ccc(C)cc3)CC2C(=O)Nc2ccc([N+](=O)[O-])cc2O)cc1 (stereo not drawn)	12.6µM	0.657µM	i	0.828µM	i	?
Cc1csc(NC(=O)c2ccc(S(C)(=O)=O)cc2)n1	nt	i	40	i	72	i
COCCNC(=O)C(c1cccnc1)N(Cc1ccccc1)C(=O)Cn1nnc2ccccc21 (stereo not drawn)	nt	i	29	i	94	nt
COc1ccc(N2CCN(CCC(=O)c3ccc4ccccc4c3)CC2)cc1	nt	i	i	i	i	nt
CCCOC(=O)c1ccc(NC(=O)c2ccccc2[N+](=O)[O-])cc1	nt	?	38	i	91	nt
CCn1c(SCC(=O)c2ccc3c(c2)OCCO3)nnc1-c1ccco1	i	i	15	i	i	i
COC(=O)[C@H](C)NC(=O)Nc1ccc(OC)c(OC)c1	i	i	i	i	i	i
Cc1nonc1NC(=O)CSc1nc2c(C)cccc2cc1C#N	nt	10µM	41	?	68	nt
COC(=O)c1ccccc1NC(=O)C1CCN(C(=O)c2ccc(OC)cc2)CC1	i	12µM	i	i	i	i
SMILES	LASV entry inh	Pf growth 96h	CHX counter	Pf growth 48h	Shiga toxin inh	MARV entry inh
NC(=O)c1ccccc1N/C=C/C(=O)c1ccc(Cl)cc1	?	i	52.3	nt	49.0	?
CCOc1ccc(C(=O)Nc2ccc(-c3nc4cc(C)ccc4o3)cc2)cc1	i	nt	nt	nt	nt	nt
c1ccc(CN2CCN(c3ncccn3)CC2)cc1	i	i	i	i	i	i
COCCNC(=O)CC(c1ccccc1)c1ccccc1	i	9.28µM	i	nt	i	i
O=C(/C=C/c1ccc(Cl)cc1)NC1CCS(=O)(=O)C1 (stereo not drawn)	i	?	i	?	i	i
CCOc1ccc(NC(=O)CCS(=O)(=O)c2cccc3nonc23)cc1	i	nt	nt	nt	nt	?
CCOc1ccc2ccc(OCC)c(/C=N/n3cnnc3)c2c1	i	i	9.4	i	i	i
N#CCCn1cc(C=C(C#N)C#N)c(-c2ccc(-c3ccccc3)cc2)n1	i	i	i	i	i	?
CC(=O)c1cnc2cc(-c3ccc(Cl)cc3)nn2c1C	i	i	21.3	nt	55.8	?
COc1ccc(N(CCC#N)C(=O)/C(C#N)=C\c2cccs2)cc1	i	i	20.1	i	i	i
CN1C(=O)C(O)(CC(=O)c2cccs2)c2ccccc21 (stereo not drawn)	i	i	i	i	i	i
COc1cc(/C=C2\C(=O)N(C)C(=S)N2C)ccc1O	?	i	i	i	i	i
COc1ccc(-c2[nH]ncc2CN2CCN(c3ccc(F)cc3)CC2)cc1	nt	?	i	i	i	nt
